Test results from PubChem BioAssay AID686979 (National Center for Advancing Translational Sciences (NCATS), 2013).
Out of some 420,000 compounds screened, about 50,000 (12%) were called active. Roughly 26% stayed inconclusive and do not appear here. The sample holds actives, similar compounds and a random draw of the others, so the mix is not that of the screen. Values without a mark were called inactive. Calls come from the whole dose curve; as a rule, active = well fitted inhibition curve with a large enough effect; inconclusive = small, poorly fitted or top-dose-only effect; inactive = flat fitted curve, though single readings scatter.

Assay: qHTS for Inhibitors of human tyrosyl-DNA phosphodiesterase 1 (TDP1): qHTS in cells in presence of CPT; note: nearly all actives have a fitted effect of over 55% in size
Conditions: chicken DT40 Tdp1-/-;hTDP1 cells + 20 nM CPT, ATP luminescence, 48 h; series mostly up to 46.2 µM; activity change, negative = growth inhibition: at the top concentration
From the text: Human tyrosyl-DNA phosphodiesterase 1 (TDP1) is a novel repair gene, and we propose to use it as a new target for anticancer drug development. TDP1 is not an essential protein, but under treatment with topoisomerase I poison (camptothecin: CPT), TDP1 works as a critical factor for cell survival. To directly identify novel TDP1 inhibitors active in a cellular environment, we have knocked-out the Tdp1 gene in chicken DT40 cells (Tdp1-/-) and generated a complemented counterpart cells that contains a stable transfection of the human TDP1 gene (Tdp1-/-;hTDP1 cells). For the primary screen, Tdp1-/-;hTDP1 cells will be exposed to small molecules in the presence or absence of CPT, and their growth kinetics will be evaluated after 48 hours by measuring ATP activity. […] The hit compounds will then be evaluated in the presence or absence of CPT using Tdp1-/- cells. […] In tertiary assays, biochemical gel-based assays will be used to assess whether the hit compounds specifically target TDP1. To this end, we have screened this cell line against the MLSMR in two primary screens. In one screen we add CPT and in the other we screen in the absence of CPT; this AID represents the screen where CPT was present. NIH Chemical Genomics Center [NCGC] NIH Molecular Libraries Probe Centers Network [MLPCN] MLPCN Grant: MH095538 Assay Submitter (PI): Yves Pommier, NCI
DT40-hTDP1 cells with 20 nM Camptothecin (add 20 microL of 1 mM CPT stock in 1 L of cell culture medium) were dispensed at 400 cells/5microL/well in tissue culture treated 1536-well white wall/solid bottom assay plates (Greiner Bio-One North America, NC, U.S.A.) using a Multidrop Combi 8 channel dispenser (Thermo Fisher, Waltham, MA, USA). 23 nL compounds and controls were transferred using the pin tool (Kalypsys, San Diego, CA, USA) to the assay plates. The assay plates were then incubated at 37 masculineC for a minimum 48 hr. Three microL of Cell Titer Glo solution was added to the plates and incubated at RT in dark for 30 min. Luminescence was read using ViewLux (Perkin Elmer) with 1 sec exposure slow speed, high gain and 2x binning.
% is set by controls: 0 for no effect and ±100 for the full control effect; potency is the fitted concentration of half-maximal effect.

Structure (SMILES)	activity change, negative = growth inhibition [%]	Potency
C=CCC(NC(=O)Cc1ccccc1)C(=O)NCCC (stereo unspecified)	-4.46	–
COc1cccc(C2Nc3cccc4cccc(c34)N2)c1	-4.51	–
CCOc1ccc(-c2cc(C(=O)N/N=C/c3ccc(O)cc3)c3ccccc3n2)cc1	–	1.84 µM (active)
O=C(CSc1nnc(-c2ccncc2)o1)Nc1cccc(Cl)c1	0.739	–
O=C(O)c1ccc(CSc2nc3cccnc3n2Cc2cccc(F)c2)cc1	-1.39	–
COc1cc(C(=O)N2CCN(C)CC2)cc(OC)c1OC	9.33	–
CCC1(C2CCN(C(=O)c3cccc(F)c3F)CC2)NC(=O)N(CCc2scnc2C)C1=O (stereo unspecified)	9.29	–
COc1ccc(C(=O)NCc2cn3ccccc3n2)cc1	-7.24	–
O=C(Oc1cc(OC(=O)c2ccccc2)c2c(c1)OC(c1ccc(OC(=O)c3ccccc3)c(OC(=O)c3ccccc3)c1)[C@@H](OC(=O)c1ccccc1)C2)c1ccccc1 (stereo partly specified)	11.4	–
Cc1ccc(-n2ncc3c(=O)n(Cc4cccc(C(F)(F)F)c4)cnc32)cc1C	0.615	–
CC(C)CCN1CCN(Cc2ccc(C(F)(F)F)cc2)CC1CCO (stereo unspecified)	-29.5	–
Cn1c(=O)oc2cc(S(=O)(=O)CCC(=O)NCCc3ccc(Cl)cc3)ccc21	-4.8	–
Cc1ccc2c(c1)N(CC(=O)N1CCC(O)CC1)C(=O)CO2	2.52	–
NC(=O)c1ccc(N2CCCC2)nc1	7.28	–
Cc1ccc(C)c(NC(=O)CCC(=O)NNC(=O)c2cccs2)c1	-8.35	–
CC(C)C[C@H](NC(=O)C1CCC(CNC(=O)[C@@H]2CCCN2C(=O)OC(C)(C)C)CC1)C(=O)O (stereo partly specified)	29.8	–
Cc1c(C(=O)NCC(c2ccco2)N2CCCC2)oc2ccc(Cl)cc12 (stereo unspecified)	–	20.6 µM (active)
COc1cc(Cl)c(S(=O)(=O)N2CCN(Cc3ccc4c(c3)OCO4)CC2)cc1Cl	-17.7	–
CC(OC(=O)CN1C(=O)c2ccccc2C1=O)C(=O)c1ccccc1 (stereo unspecified)	-3.02	–
COc1cc(C)ccc1OCCSc1nc2ccc(NC(=O)c3ccc(C)cc3)cc2s1	-27.4	–
CC(C)CNC(=O)C(=O)NCc1ccccc1	-5.58	–
CCCCc1nc(SCC(=O)Nc2nnc(C(C)C)s2)n[nH]1	-21.8	–

Structure (SMILES)	activity change, negative = growth inhibition [%]	Potency
O=C(NCc1ccco1)/C(=C/c1cccc([N+](=O)[O-])c1)NC(=O)c1ccco1	12.8	–
CCCC(=O)OCC(=O)Nc1cc(Cl)ccc1[N+](=O)[O-]	6.39	–
Cc1ccc2nc(NC(=O)CSc3nc(=O)n(CCCN(C)C)c4c3CCC4)sc2c1	–	9.2 µM (active)
CN(Cc1ccccc1)c1ccc(/C=C/c2ccnc3ccccc23)cc1	–	12.6 µM (active)
N#Cc1ccccc1CN1C(=O)S/C(=C/c2cccn2-c2cccc(C(=O)O)c2)C1=O	-7.91	–
Cc1cccc(N2CCN(C(=O)c3cc4c(=O)[nH]c5ccccc5c4n3C)CC2)c1C	–	18.4 µM (active)
Cc1cccc(NC(=O)CCn2c(=O)oc3ccccc32)c1	15.7	–
CCCn1c(=N)n(CC(=O)c2ccc(Cl)c(Cl)c2)c2ccccc21	–	10.3 µM (active)
Nc1ccccc1SCc1cc([N+](=O)[O-])cc2c1OCOC2	-9.92	–
CCc1nn(CCCN2CCN(c3cccc(Cl)c3)CC2)c(=O)n1CCOc1ccccc1	–	11.6 µM (active)
COc1ccc(OC)c(CNC(=O)C2CCCN(c3nc4ccccc4o3)C2)c1 (stereo unspecified)	-4.53	–
COc1cccc(CNc2nc3nc4c(c(=O)n3[nH]2)CCC4)c1	7.39	–
COc1ccc(C(=O)OCC(=O)Nc2ccc3[nH]c(=O)[nH]c3c2)c(OC)c1OC	9	–
CCC1(CC)NC(=O)N(CC(=O)OCC(=O)c2cc(C)c(C)cc2C)C1=O	-17.4	–
Cc1cccc(NC(=O)CCN2CC(C)CC(C)C2)c1 (stereo unspecified)	-19.3	–
O=c1[nH]c(CSc2ncc(-c3ccc(F)cc3)n2Cc2ccco2)nc2ccccc12	–	18.4 µM (active)
Cc1ccc(COc2ccc(C(=O)NN)cc2)cc1	-28.6	–
Cc1onc(-c2ccccc2)c1C(=O)N1CCN(S(=O)(=O)c2ccccc2C(F)(F)F)CC1	-3.88	–
Cc1c(O)cc2c(c1C)O[C@](C)(CCC[C@H](C)CCC[C@H](C)CCCC(C)C)CC2	-19.5	–
COc1ccc(CNC(=O)COC(=O)C(CCSC)N2C(=O)c3ccccc3C2=O)cc1 (stereo unspecified)	-1.64	–
O=C(NCCCn1ccnc1)C(=O)c1cn(CC(=O)N2CCCCCC2)c2ccccc12	–	inactive
CN(C)C(CNC(=O)c1ccc(OCc2cn3ccccc3n2)cc1)c1ccco1 (stereo unspecified)	4.85	–

Structure (SMILES)	activity change, negative = growth inhibition [%]	Potency
CC(=O)c1ccc(S(=O)(=O)NC2CC(=O)N(c3ccc4c(c3)OCCO4)C2)cc1 (stereo unspecified)	-2.96	–
CCCOCC(O)CC(CC)C(=O)NNC(=S)Nc1ccccc1 (stereo unspecified)	0.982	–
CC[C@]12c3[nH]c4cc(CCC(=O)N(C)C)ccc4c3CCN1C(=O)[C@@H](CC(=O)NCCCN(C)C)C[C@@H]2C(=O)N1CCN(C(=O)c2ccco2)CC1	1.51	–
COC(=O)C(C)Oc1ccc2c(c1)O/C(=C\c1cccc(Br)c1)C2=O (stereo unspecified)	-0.346	–
CC(C)Cc1oc(C(=O)O)cc1CN	-6.65	–
Cc1c(C(=O)N(C)C)sc2c1c(=O)n(-c1ccc(F)cc1)c(=O)n2CC(=O)N(C)c1ccccc1	-11.3	–
CCC(=O)N1CCc2cc(S(=O)(=O)NC(C(=O)N3CCc4ccccc4C3)C(C)C)ccc21 (stereo unspecified)	-21.2	–
O=C(Nc1ccccc1Cl)N1CCC(CN2CCCC2)CC1	-3.55	–
CCN(CC(=O)NC1CCS(=O)(=O)C1)c1nc(-c2cccnc2)nc2ccccc12 (stereo unspecified)	4.18	–
N#CC1(Nc2ccc3c4c(cccc24)CC3)CCCCC1	-7.33	–
COc1ccc(Cl)cc1N(CC(=O)N1CCCCC1)S(C)(=O)=O	-0.885	–
O=C(OCC(=O)N1CCCCC1)c1ccc(OC(F)(F)F)cc1	-5.48	–
COc1ccc(NC(=O)c2cc(-c3ccc(C)o3)nc3ccccc23)cc1	–	inactive
CCOc1ccc(NC(=O)C(CC(C)C)N2Cc3ccccc3C2=O)cc1 (stereo unspecified)	-20.7	–
Cc1ccc(-n2ncc3c(=O)n(-c4ccc(C)c(C)c4)c(-c4ccco4)nc32)cc1	–	18.4 µM (active)
COc1ccc(CCNC(=O)c2cc3cccc4c3n2CC(C)S4)c(OC)c1OC (stereo unspecified)	–	20.6 µM (active)
COc1ccc(CNC(=O)CN2C(=O)c3ccccc3S2(=O)=O)cc1	-0.378	–
O=C1c2cccc3c([N+](=O)[O-])ccc(c23)C(=O)N1CC1CCCO1 (stereo unspecified)	–	6.51 µM (active)
NC(=S)NN=Cc1ccc(OC(=O)COc2cc(Cl)c(Cl)cc2Cl)cn1	–	6.51 µM (active)
CC(=O)c1nn(-c2cccc(C(F)(F)F)c2)c(=O)[nH]c1=O	-7.71	–
CC1(C(=O)NCc2ccc(F)c(F)c2)Cc2c(-c3ccc4c(c3)OCO4)ccnc2O1 (stereo unspecified)	–	4.11 µM (active)
CC(=O)N[C@H]1[C@H]([C@H](O)[C@H](O)CO)OC(C(=O)O)=C[C@@H]1O	-10.2	–

Structure (SMILES)	activity change, negative = growth inhibition [%]	Potency
Cc1[nH]c2ccccc2c1C(=O)CSCC(=O)O	-19.6	–
CCCNC(=O)c1ccc2c(c1)ncn2-c1ccc(C)cc1C	–	16.4 µM (active)
CCOC(=O)CNC(=O)c1nn(-c2cccc(OC)c2)c(=O)c2ccccc12	4.95	–
CCOc1ccc(CNC(=O)c2cc(=O)[nH]c3ccc(S(=O)(=O)N4CCCCC4)cc23)cc1	6.67	–
CS(=O)(=O)N1CCC(C(=O)N2CCN(c3ccccc3)CC2)CC1	-15.5	–
COc1nc(-c2ccc(Cl)cc2)ccc1-c1noc(-c2cccs2)n1	2.91	–
Cc1cc(/C=C(/C#N)C(=O)Nc2ccc(Cl)cc2)c(C)n1-c1cccnc1	-22	–
O=C(CSc1ncccn1)N1CCCC1	-6.15	–
COc1cc(-c2nnc(NC(=O)C3=COCCO3)o2)cc(OC)c1OC	-0.0683	–
O=C(Oc1ccc(-c2nc(-c3ccccn3)no2)cc1)c1ccccc1	–	8.2 µM (active)
CCC(=O)Nc1nnc(S(=O)(=O)N(CC(C)C)c2ccccc2)s1	1.07	–
Cc1cccc(NC(=O)N2CCCCCC2)c1C	1.89	–
O=C(N=C1SC2CS(=O)(=O)CC2N1c1ccccc1)c1ccccc1 (stereo unspecified)	11.5	–
Cc1cc(C)c(C#N)c(SCC(=O)N(CC(C)C)C2CCS(=O)(=O)C2)n1 (stereo unspecified)	2.6	–
Cc1cnc(CN(C)C(=O)CC2C(=O)NCCN2Cc2cccc(F)c2F)[nH]1 (stereo unspecified)	2.68	–
Nc1nc(SCC(=O)Nc2ccc(Cl)c([N+](=O)[O-])c2)n[nH]1	-16.2	–
COc1cc(OC)nc(NC(=O)CCl)n1	–	14.6 µM (active)
CSCCC(NC(=O)COc1ccccc1)C(=O)OCCOc1ccc(F)cc1 (stereo unspecified)	1.47	–
CCc1cc(=O)oc2c(C)c(OCC(=O)NCCN3CCOCC3)ccc12	–	23.1 µM (active)
Cc1ccc(N(NC(=O)C(C)(C)O)C(=O)c2ccccc2)cc1C	-9.93	–
CCNC(=O)N(CC)C[C@H]1N[C@@](CC)(C(=O)OC)[C@H]2C(=O)N(Cc3ccccc3)C(=O)[C@@H]12	-0.264	–
CCOc1ccc(S(=O)(=O)N2CCC(C(=O)NCc3ccccn3)CC2)cc1Cl	1.14	–

Structure (SMILES)	activity change, negative = growth inhibition [%]	Potency
O=C(Nc1ccc(NC(=O)c2ccccc2F)cc1)c1ccccc1F	-12.9	–
O=C(Nc1ccc2c(c1)OCO2)C1CC(c2c(F)cccc2Cl)=NO1 (stereo unspecified)	-29.9	–
Cc1cc(C)cc(NC(=O)CCS(=O)(=O)c2cc3c4c(c2)CCN4C(=O)CC3)c1	-13	–
CCc1nn(-c2cc(Oc3cccc4ccccc34)nc(-c3ccccc3)n2)c(N)c1C#N	–	10.3 µM (active)
Cc1cc(C(=O)NCCCc2ccccc2)no1	-2.67	–
O=C(Nc1cc(-c2nn(CC(=O)N3CCCCC3)c(=O)c3ccccc23)ccc1N1CCOCC1)c1ccc(Cl)cc1	-5.93	–
COc1ccc(CN2CN(C3CCCC3)CSC2=S)cc1	–	5.17 µM (active)
Cc1cc(C)cc(OCC(=O)OCC(=O)NC2CCCC2)c1	7.16	–
CCOC(=O)C1CCN(C(=O)c2cccc(S(=O)(=O)N(CC)c3ccccc3)c2)CC1	–	14.6 µM (active)
Cc1nn(CC(=O)NCC2CCCO2)c(=O)c2cc3ccccc3n12 (stereo unspecified)	40.8	–
Cc1ccc(-c2cc(=O)c3ccc(Cl)cc3[nH]2)cc1	-0.276	–
COc1ccc(C(=O)c2oc3ccc(Br)cc3c2NC(C)=O)cc1	-24.2	–
CCOc1ccccc1NC(=O)Cn1c(=O)n(Cc2ccco2)c(=O)c2sc3ccccc3c21	-27.9	–
COc1ccc(NC(=O)Cn2c(=O)n(Cc3ccc(C(=O)NCc4ccccc4Cl)cc3)c(=O)c3ccccc32)cc1	-11.4	–
COc1cc(OC)c(C(=O)NCc2ccc3c(c2)OCO3)cc1OC	24.6	–
COc1ccc(Cl)cc1NC(=O)CSc1nc2ccccc2c2nc(-c3ccccc3)nn12	-13.4	–
COc1cccc(C(=O)OCC(=O)c2[nH]c(C)c(C(C)=O)c2C)c1	-19.6	–
COc1ccc(C(=O)OCC(=O)Nc2cc(C)on2)cc1F	-15.2	–
